# Compound activity from PubChem.
# Only some compounds are listed: those with a hit (about 3.7% of all), similar ones and a draw of the others.
# FMDV antiviral: blocks foot and mouth disease virus; FMDV antiviral cell-based qHTS; Potency, µM (doses to about 57.9 µM), for the others: at the highest dose activity change, negative = inhibition, hits mostly inhibitors; 410,000 tested, 1.2% active; calls by dose curve; tested in HEK293T cells; further: read-out not given here; nearly all actives have a fitted effect of over 45% in size
# TbPYK inhibitor: blocks Trypanosoma brucei pyruvate kinase; TbPYK enzyme, Kinase-Glo Plus ATP luminescence, 45 min; Potency, µM (doses to about 76.8 µM), for inactives: top-dose activity, negative = inhibition, hits mostly inhibitors; 410,000 tested, 0.12% active; further: nearly all actives have a fitted effect of over 50% in size
#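 Enzyme and substrate buffer are dispensed first and compound is pin-transferred. ADP at 130 uM final then starts the reaction, which runs 45 min at room temperature. Detection reagent is added for 10 min before luminescence is imaged.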
# Sm TGR inh: inhibitors of Schistosoma mansoni thioredoxin glutathione reductase. Q962Y6. purified TGR, DTNB reduction, TNB absorbance 405 nm. Potency, µM (series often up to 114 µM), without a hit: top-dose activity change, negative = inhibition, most hits filed as inhibitors. 360,000 tested, 3% active; further: nearly all actives have a fitted effect of over 60% in size
#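 TGR 20 nM + NADPH 100 uM (dispensed conc.), cpd preinc 15 min RT; start with NADPH (500 uM addition) then DTNB (15 mM addition). Kinetic TNB absorbance, 405 nm filter. Four-parameter Hill fit across titration.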
# RE007 growth inh: less growth of the S. pombe RE007 Vpr strain | S. pombe RE007 Vpr strain, BacTiter-Glo ATP luminescence, 24 h | Potency, µM (doses to about 92.2 µM), inactives show at the highest dose activity change, negative = less growth, hits mostly inhibitors | 360,000 tested, 0.21% active; active means well fitted falling curve with a large enough effect; inconclusive means small, poorly fitted or top-dose-only effect; inactive means no such curve, though single readings can be large or run the other way; further: nearly all actives have a fitted effect of over 50% in size
#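 Fission yeast strain RE007, carrying one chromosomally integrated HIV-1 vpr copy, was seeded at OD 0.01 in PMG+AL medium with 23 nL pinned compound. After 24 h at 30 °C and 99% humidity, viability was read by BacTiter-Glo luminescence.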
# * hit, by the source's call; u = inconclusive; x = not tested or not shown; [ ] = dose if it differs, or a comment. Unless noted, the call rests on the fitted dose curve; in most records, active means well fitted curve in the direction sought with a large enough effect; inconclusive means small, poorly fitted or top-dose-only effect, or another doubt; inactive means no such curve, though single readings can be large; an effect the other way counts as inactive or inconclusive. On the % scale 0 is the no-effect control and ±100 the full control effect; potency means the concentration at half of the fitted maximal effect.
SMILES,FMDV antiviral,TbPYK inhibitor,Sm TGR inh,RE007 growth inh
O=c1cc(CO)oc(C(Nc2ccccn2)c2ccccc2Cl)c1O (centres undefined),-15.9%,-14.2%,u,1.2%
O=C(O)c1[nH]c2ccc(Cl)cc2c1CC(=O)N1CCN(C(=O)c2ccco2)CC1,0.0%,-13.7%,22.4µM*,-1.4%
CC1(C)CC(CCNC(=O)CCl)(c2ccccc2)CCO1 (centres undefined),-25.6%,-6.0%,44.7µM*,-2.6%
COc1ccc(CCNC2CC(=O)N(CCc3ccccc3)C2=O)cc1OC (centres undefined),-18.8%,2.4%,0.0%,-3.2%
COC(=O)c1cccc(C(=O)N2CCc3c(cnc(C)c3CNC(=O)/C=C/c3cccs3)C2)c1,-7.8%,x,x,x
Cc1ncc2c(c1CNC(=O)c1ccc3c(c1)OCO3)CCN(C(=O)/C=C/c1ccc(Cl)cc1)C2,-10.9%,x,x,x
COc1cc(-c2noc(CCCC(=O)NCc3ccco3)n2)cc(OC)c1OC,-0.7%,-7.0%,44.7µM*,30.5%
CC1CCN(S(=O)(=O)c2ccc3c(c2)c(=O)c(C(=O)NCCc2ccccc2)cn3C)CC1,-2.6%,0.4%,10.4%,x
CCN1C(=O)/C(=C/C=C2\C=CN(CC)c3ccccc32)SC1=S,12.6µM*,u,u,-2.9%
O=C(CCCN1CCN(c2ccc(F)cc2)CC1)NC1c2ccccc2CSc2ccccc21 (centres undefined),x,-8.1%,x,x
CCCOc1ccc(C(=O)CCN2CCN(C(=O)OCC)CC2)cc1,-22.2%,-17.3%,100µM*,31.6µM*
CCCCCCCCCC[N+](C)(C)CCCCCCCCCC,x,-4.0%,x,x
CCOc1ccc(C(C)C)cc1S(=O)(=O)Nc1cccc(-c2ccc(N3CCOCC3)nn2)c1,3.2%,0.0%,-1.4%,x
CC(=O)c1ccc(NS(=O)(=O)c2ccc3[nH]c4c(c3c2)CCCC4)cc1,67.1%,4.0%,-0.9%,x
CCN1CCSc2ccc(C(=O)NC(C)c3ccccc3)cc21 (centres undefined),-16.2%,0.7%,-3.5%,x
Cc1nc2ccccn2c1C(=O)/C=C/c1cccc([N+](=O)[O-])c1,6.31µM*,-2.1%,x,-12.1%
N#Cc1c(-c2ccco2)cc(-c2ccccc2)[nH]c1=O,-6.3%,0.9%,8.91µM*,3.1%
O=C1NC(=O)c2c1c(-c1ccccc1)cc1[nH]c3ccc(O)cc3c21,-34.9%,x,x,x
CCOc1c(Cl)cc(CNc2ccc(N3CCCC3)cc2)cc1OC,-15.5%,u,12.6µM*,-17.5%
COCCn1c(=O)c(CCc2ccccc2)nc2cnc(Nc3ccccc3)nc21,21.7%,x,x,x
COc1ccc(OC)c(NC(=O)CSc2ccc(-c3ccco3)nn2)c1,-22.0%,u,3.55µM*,-7.8%
O=C1NC(=O)/C(=C\c2ccccc2Oc2ccc(F)c(F)c2)S1,u,0.2%,0.0%,-13.0%
COc1ccc(-c2cccc3c2OC(CNC(=O)c2ccccc2-n2cccn2)C3)nn1 (centres undefined),-1.7%,x,x,x
CN(Cc1cccnc1)C(=O)CCCc1c[nH]c2ccccc12,18.2%,0.0%,31.6µM*,-5.7%
Brc1ccc(-c2nc3ncccn3c2Nc2ccc3c(c2)OCCO3)o1,3.5%,-3.8%,-26.9%,6.5%
SMILES,FMDV antiviral,TbPYK inhibitor,Sm TGR inh,RE007 growth inh
Cc1ccc(/C=C2\SC(=S)N(CC3CCCO3)C2=O)o1 (centres undefined),31.9%,u,3.98µM*,2.4%
O=C(NCCc1c[nH]c2ccccc12)/C(=C\c1cccnc1)NC(=O)c1ccco1,-26.5%,-7.0%,-1.0%,-15.7%
CCN(CC)CCOc1ccc(-c2nc3cc(Cl)ccc3s2)cc1,x,3.2%,x,x
O=C(c1cc(C(F)(F)F)cc(C(F)(F)F)c1)N1CCC2(CC1)CN(Cc1ccccc1)C2,-17.1%,-5.2%,x,x
Cc1ccc(S(=O)(=O)CCC(=O)NCc2ccco2)cc1,2.3%,2.7%,39.8µM*,-7.1%
CC(C)(C)OC(=O)N(CCc1ccccc1)Cc1ccc(OCc2cccc(NC(=O)C3CC3)c2)cc1,22.4µM*,-1.3%,x,6.7%
O=C(Nc1ccc2oc(-c3ccccc3F)nc2c1)c1ccc2c(c1)OCCO2,35.5µM*,-8.8%,4.6%,16.4%
CN(CCC1CCOCC1)C(=O)CC1C(=O)NCCN1Cc1ccccc1F (centres undefined),-18.0%,-0.7%,44.7µM*,-6.8%
Cc1ccc(/C=C2/SC(=S)N(C3CCCCC3)C2=O)o1,15.4%,-5.6%,44.7µM*,-3.5%
COc1ccc(C(=O)N/C(=C\c2ccco2)C(=O)NCc2ccco2)cc1,-2.9%,0.0%,44.7µM*,-1.6%
CCCCCCC(=O)N(O)C1CC(=O)N(Cc2ccccc2)C1=O (centres undefined),u,-15.4%,u,-8.6%
